Measurements from PubChem BioAssay AID1508622 (National Center for Advancing Translational Sciences (NCATS), 2021).
The source made the active and inactive calls. Where a call stands in place of a potency, no number is given. The call rests on the fitted dose curve; in most records, active means well fitted activation curve with a large enough effect; inconclusive means small, poorly fitted or top-dose-only effect; inactive means no such curve, though single readings can be large or run the other way.

Experiment: Confirmatory qHTS for Identification of Small Molecule Activators of Huntingtin-Antisense Promoter Activity
Outline: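 HEK293 luciferase reporter cells, 2,500/well, cultured 24 h, then exposed to compounds at up to 57.5 uM final for 24 h at 37C. Firefly luciferase luminescence read; normalized to vehicle (0%) and zero RLU (-100%).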
Potency means the concentration at half of the fitted maximal effect.

| Compound | Potency |
| --- | --- |
| CCOC(=O)C1CCCN(C(=O)Cn2c(=O)cc(C)c3c(C)nn(C)c32)C1 (stereo not drawn) | inactive |
| Cc1ccc(SCc2nc(-c3ccc(C(=O)NCc4ccccc4Cl)cc3)oc2C)cc1 | inactive |
| CC(=O)C1=C(c2ccc(Cl)c(Cl)c2)N(C(C)=O)n2c(C)nnc2S1 | inactive |
| CN1CCCC(n2nc(Cc3ccc(Cl)cc3)c3ccccc3c2=O)CC1 (stereo not drawn) | inactive |
| O=C(CSc1nccn1Cc1ccco1)Nc1cc(C(F)(F)F)ccc1Cl | inactive |
| COc1ccc(Cn2c(CO)cnc2SCc2ccc(F)cc2)cc1 | inactive |
| Cc1cc(C)cc(NC(=O)Nc2cccs2)c1 | 3.38 µM (active) |
| Cc1ccc(Nc2cc(C)nc(-n3nc(C)cc3C)n2)cc1 | inactive |
| CC(CNC(=O)c1ccc(CSc2nc3ccncc3n2Cc2ccc(F)cc2)cc1)c1ccccc1 (stereo not drawn) | inactive |
| CCC(C(=O)NCCc1ccc(SC)cc1)n1nc(C)c2c(C)n(-c3ccc(C)cc3)nc2c1=O (stereo not drawn) | inactive |
| Cc1ccc(NC(=O)c2c(NC(=O)C(F)(F)F)sc3c2CCCCC3)cc1 | inactive |
| Cc1ccc(-c2nc3sc(CCNS(=O)(=O)c4cc(F)ccc4F)c(C)n3n2)cc1 | inactive |
| COc1ccc(OC)c(CCNC(=O)c2cnn(-c3ccc(C)cc3C)c2C2CCN(C(=O)OC(C)(C)C)CC2)c1 | inactive |
| CCc1ccc(OCC(=O)NCC(c2ccc(Cl)cc2)N2CCOCC2)cc1 (stereo not drawn) | inactive |
| COc1cc(CNc2ccc3[nH]c(=O)[nH]c3c2)cc(Br)c1OCc1ccc(F)cc1 | inactive |
| CN1C(=O)c2ccccc2Sc2ccc(NC(=O)NCc3ccc(Cl)cc3)cc21 | inactive |
| COc1ccccc1N1CCN(C(=O)C2CCCN(S(=O)(=O)c3ccc4c(c3)oc(=O)n4C)C2)CC1 (stereo not drawn) | inactive |
| Cc1cccc(-c2nc3scc(CCNS(=O)(=O)c4ccc(Oc5ccccc5)cc4)n3n2)c1 | inactive |
